Data from PubChem BioAssay (NCATS).
Active and inactive are the calls of the source. The call rests on the fitted dose curve; in most records, active means well fitted curve in the direction sought with a large enough effect; inconclusive means small, poorly fitted or top-dose-only effect, or another doubt; inactive means no such curve, though single readings can be large or run the other way.

Target: Hexokinase-4 (Homo sapiens) + Glucokinase regulatory protein (Homo sapiens) (UniProt P35557+Q14397)
Assay: qHTS assay for inhibitors of recombinant human GCK-GKRP interaction: ADP-Glo assay (AID 743206)
Conditions: ADP-Glo luminescence, 60 min, 0% = vehicle-only wells with enzyme present; series mostly up to 76.9 µM
Description: Glucokinase (GCK) is a glucose sensor in hepatocytes and pancreatic beta-cells. Hepatic GCK is regulated by glucokinase regulatory protein (GKRP), which is predominantly localized to the liver. GKRP binds to GCK inhibiting its activity in the fasting state while in the presence of glucose the GKRP is displaced. There is an additional layer of regulation by fructose 1-phosphate and fructose 6-phosphate, which inhibit and enhance the GCK-GKRP interaction, respectively. GCK plays a role in glucose homeostasis and there is an interest in the development of strategies to activate GCK to lower blood glucose levels in type 2 diabetes. To date the majority of effort has focused on direct activation of GCK and the assays developed herein look to activate GCK by inhibiting its binding to GKRP. A compound that inhibits the interaction of GCK with GKRP could be important for the treatment of diabetes and can also be used as a tool compound to further elucidate GCK-GKRP biology. To that end, we have developed a sensitive HTS biochemical assay where in GCK activity is coupled to luciferase to interrogate the GCK-GKRP interaction. This assay was screened against a small compound library to look for modulators of activity.
2 uL of 15 nM GST-GCK and 15 nM FLAG-GKRP proteins with 2 uM S6P (columns 1-2, 4-48; Millipore, Billerica, MA) are dispensed into Greiner, white solid-bottom 1536-well assay plates; columns 3 receive buffer without GCK as a control for maximum inhibition. Compounds (23 nL) are then transferred via Kalypsys pin tool equipped with 1536-pin array (10 nL slotted pins, V&P Scientific, San Diego, CA). The library compounds are in columns 5-48 and columns 1-4 serve as controls with DMSO in columns 1 and 3 and 26 mM 1:1.5 fold serial of gluckokinase activator (GKA-EMD) in column 2 and 26 mM of the glucokinase activator (GKA-EMD) in column 4. Following addition of compound, 1 uL of ATP […] is added, and the plate is incubated for 60 minutes at room temperature. The amount of ADP is then quantified by the ADP-Glo Kit (Promega, Madison, WI). First, 2 uL of the first kit reagent is added, and the reaction is incubated for 45 minutes; then, 4 uL of the second kit reagent are added and the reaction is incubated for 30 minutes at which time the luminescence is read on a Viewlux plate reader (Perkin-Elmer, Waltham, MA). The final concentration of reagents in the reaction are 0.4 mM ATP, 25 mM Hepes pH 7.6, 25 mM KCl, 2 mM MgCl2, 1 mM DTT, 0.025% BSA, 0.01% Tween 20, 5 mM glucose. Data are normalized to DMSO-treated control columns with (maximum signal) and without (minimum signal) enzyme.

Sequence of Hexokinase-4 (Homo sapiens) + Glucokinase regulatory protein (Homo sapiens) (P35557 whole entry, looked up): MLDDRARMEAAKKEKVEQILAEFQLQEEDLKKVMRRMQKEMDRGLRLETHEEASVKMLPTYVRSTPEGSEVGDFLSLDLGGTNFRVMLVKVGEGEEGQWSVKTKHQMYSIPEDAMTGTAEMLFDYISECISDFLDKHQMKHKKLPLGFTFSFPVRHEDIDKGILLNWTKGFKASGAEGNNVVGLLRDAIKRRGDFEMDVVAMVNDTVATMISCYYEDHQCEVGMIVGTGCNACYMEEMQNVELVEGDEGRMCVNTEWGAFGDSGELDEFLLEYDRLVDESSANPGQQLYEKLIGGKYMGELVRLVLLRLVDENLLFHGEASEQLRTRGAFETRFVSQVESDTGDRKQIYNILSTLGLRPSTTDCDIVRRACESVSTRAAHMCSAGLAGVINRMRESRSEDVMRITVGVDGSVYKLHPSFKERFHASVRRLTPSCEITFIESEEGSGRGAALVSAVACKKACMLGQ
Sequence of Hexokinase-4 (Homo sapiens) + Glucokinase regulatory protein (Homo sapiens) (Q14397 whole entry, looked up): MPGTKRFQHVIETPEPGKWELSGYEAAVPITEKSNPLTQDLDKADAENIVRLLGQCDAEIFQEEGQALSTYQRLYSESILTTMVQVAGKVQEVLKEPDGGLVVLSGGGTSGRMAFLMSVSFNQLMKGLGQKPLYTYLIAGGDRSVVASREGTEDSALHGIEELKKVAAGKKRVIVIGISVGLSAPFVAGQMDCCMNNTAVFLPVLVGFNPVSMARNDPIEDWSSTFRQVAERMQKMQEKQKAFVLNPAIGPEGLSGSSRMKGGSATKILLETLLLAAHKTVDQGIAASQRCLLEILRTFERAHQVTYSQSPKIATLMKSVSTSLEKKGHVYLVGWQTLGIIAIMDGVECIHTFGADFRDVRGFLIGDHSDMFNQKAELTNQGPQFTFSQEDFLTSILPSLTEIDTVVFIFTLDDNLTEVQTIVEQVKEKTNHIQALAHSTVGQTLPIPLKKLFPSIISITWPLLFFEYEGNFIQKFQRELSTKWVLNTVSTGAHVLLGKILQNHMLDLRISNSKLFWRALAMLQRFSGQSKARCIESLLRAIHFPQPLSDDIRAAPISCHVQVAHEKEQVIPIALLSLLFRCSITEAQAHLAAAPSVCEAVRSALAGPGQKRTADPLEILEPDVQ

| Compound | outcome |
| --- | --- |
| C[N+](C)(C)CCOC(=O)CBr | inactive |
| CP(=O)(O)C1=CCNCC1 | inactive |
| CCCC[N+]1(C)C2CC(OC(=O)[C@H](CO)c3ccccc3)CC1C1OC12 (stereo not given in full) | inactive |
| CCCN(CCC)C1CCc2cccc(O)c2C1 (stereo not given) | inactive |
| COc1ccc2c(c1)c(CCN1CCOCC1)c(C)n2C(=O)c1cccc(Cl)c1Cl | inactive |
| C/C(O)=C(\C#N)C(=O)Nc1cc(Br)ccc1Br | inactive |
| Cc1sc2ccccc2c1CC1=NCCN1 | inactive |
| C[C@@H]1[C@@H]2Cc3ccc(O)cc3[C@@]1(C)CCN2CC1CC1 | inactive |
| CCCN(CCC)C1Cc2cc(OC)c(OC)cc2C1 | inactive |
| CCCCCCCCCCCCCC(=O)O[C@@H]1[C@@H](C)[C@@]2(O)[C@@H](C=C(CO)C[C@@]3(O)C(=O)C(C)=C[C@@H]23)C2C(C)(C)[C@@]21OC(C)=O (stereo not given in full) | inactive |
| C[N+]1(C)CCc2cc3c(cc2[C@H]1[C@@H]1OC(=O)c2c1ccc1c2OCO1)OCO3 | inactive |
| CCN(CCCl)Cc1ccccc1Br | inactive |
| CCCN(CCC)CCc1c[nH]c2ccc(C(N)=O)cc12 | inactive |
| CN1CCc2cccc(Cl)c2CC1 | inactive |
| CN1CCc2cc(O)cc3c2[C@H]1Cc1ccc(O)c(O)c1-3 | inactive |
| CC(=O)OCC1=C(C(=O)O)N2C(=O)[C@@H](NC(=O)CCC[C@@H](N)C(=O)O)[C@H]2SC1 | inactive |
| C[N+](C)(C)CC#CCOC(=O)Nc1cccc(Cl)c1 | inactive |
| CCNC(=O)[C@H]1O[C@@H](n2cnc3c(N)ncnc32)[C@H](O)[C@@H]1O | inactive |
| CCCn1c(C)c(C(=O)c2ccc3ccccc3c2)c2ccccc21 | inactive |
| COc1ccc2c(c1)/C(=C/c1cnc[nH]1)C(=O)N2 | inactive |

| Compound | outcome |
| --- | --- |
| OC1CCCCC1N1CCC(c2ccccc2)CC1 (stereo not given) | inactive |
| CC(Cc1ccc(OCC(=O)O)cc1)NCC(O)c1cccc(Cl)c1 (stereo not given) | inactive |
| NCCc1ccc(S(=O)(=O)F)cc1 | inactive |
| O=C1CC[C@@]2(O)C3Cc4ccc(O)c5c4C2(CCN3CC2CC2)[C@H]1O5 (stereo not given in full) | inactive |
| NC(Cc1ccc(N(CCCl)CCCl)cc1)C(=O)O (stereo not given) | inactive |
| CC(C)[C@@]1(NC(=O)[C@@H]2C[C@@H]3c4cccc5[nH]cc(c45)C[C@H]3N(C)C2)O[C@@]2(O)[C@@H]3CCCN3C(=O)[C@H](Cc3ccccc3)N2C1=O | inactive |
| CN1C2CCC1CC(OC(c1ccccc1)c1ccccc1N)C2 (stereo not given) | inactive |
| NNC(=O)c1ccc(O)cc1 | inactive |
| CO[C@H]1CC=C2CCN3CCC4=C(CC(=O)OC4)[C@]23C1 | inactive |
| CNc1ccc2oc(C[C@H]3O[C@@]4(CC[C@H]3C)O[C@H]([C@H](C)C(=O)c3ccc[nH]3)[C@H](C)C[C@H]4C)nc2c1C(=O)O | inactive |
| Oc1ccc2c3c1O[C@H]1c4oc5ccccc5c4C[C@@]4(O)C(C2)N(CC2CC2)CCC314 (stereo not given in full) | inactive |
| CC1(C(=O)O)C2CCC(O2)C1(C)C(=O)O (stereo not given) | inactive |
| CCCN1CCc2cccc3c2[C@H]1Cc1ccc(O)c(O)c1-3 | inactive |
| CCCN(CCC)[C@@H]1CCc2cccc(O)c2C1 | inactive |
| c1ccc2c(c1)[I+]c1ccccc1-2 | inactive |
| N[C@@H](CCl)C(=O)O | inactive |
| N=C(N)c1ccc(CS(=O)(=O)F)cc1 | inactive |
| Cc1[nH]c2ccc(O)cc2c1CCN | inactive |
| C[Se]C[C@H](N)C(=O)O | inactive |
| N[C@@H](Cn1oc(=O)[nH]c1=O)C(=O)O | inactive |
